Screening data from PubChem BioAssay.
TGFb SMAD3 inh – TGF-b pathway inhibition | HepG2 CAGA-GFP TGF-b/SMAD3 reporter, GFP fluorescence, 18 h; TGF-beta stimulated, 500 pg/mL final | Potency, µM (doses to about 46.1 µM), usual class: inhibitors | 410,000 compounds, 1.2% hits; also: nearly all actives have a fitted effect of over 65% in size
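HEPG2 CAGA-GFP cells (1000/well, DMEM with 1% FBS) were pre-incubated 2 h at 37 degrees C, given compound by pin tool, then stimulated with TGF-beta at 500 pg/mL final for 18 h before per-cell GFP fluorescence imaging.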
ATXN2 expr inh – ATXN2 expression inhibition | 360,000 compounds, 0.72% hits | HEK-293 ATXN2-luciferase reporter, luminescence, 24 h | Potency, µM (top dose mostly 57 µM), most hits filed as inhibitors; also: nearly all actives have a fitted effect of over 55% in size
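ATXN2-luciferase reporter cells (luciferase flanked by upstream and downstream ATXN2 gene portions) were treated 24 h at 37 °C with compounds at up to 57 uM. SteadyGlo luminescence gave expression; GF-AFC fluorescence gave viability.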
Nrf2 block – Nrf2 pathway inhibition; Potency, µM (series often up to 46 µM), usual class: inhibitors; A549 ARE-Fluc reporter, luciferase luminescence, 18-24 h; 360,000 compounds, 2.1% hits; also: nearly all actives have a fitted effect of over 60% in size
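Nrf2 function is reported as luminescence of an ARE-controlled luciferase in A549 cells. Compounds were tested at several concentrations, and a CellTiter-Fluor read on the same wells flagged cytotoxicity.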
ATXN viability – cell viability loss in ATXN counter-screen. S2 cells (HEK-293 line with an ATXN2-luciferase reporter) viability, CellTiter-Fluor protease fluorescence, 24 h. Potency, µM (top dose mostly 56.7 µM), actives largely listed as cytotoxic. 400,000 compounds, 0.49% hits. AID 651635; also: nearly all actives have a fitted effect of over 40% in size
A549 tox – kills or reduces viability of A549 cells in Nrf2 counter-screen; A549 ARE-Fluc cells, CellTiter-Fluor viability, 18-24 h; Potency, µM (titrated, usually from 46 µM), hits mostly inhibitors; 390,000 compounds, 0.16% hits; AID 504648
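A549 ARE-Fluc cells in 5% FBS OPTI-MEM, 5000 cells/well, rested 2 h then exposed to compounds in concentration-response for 18-24 h at 37 °C. Viability by CellTiter-Fluor fluorescence (Ex 405/Em 525) after 30 min; luciferase luminescence (BugLite, 15 min, RT) read afterwards.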
HepG2 tox – kills HepG2 cells in TGF-b inhibitor counter-screen. HepG2 CAGA-GFP viability, ATP luminescence, 18 h. Potency, µM (titrated, usually from 46.1 µM), most hits filed as cytotoxic. 410,000 compounds, 0.76% hits
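CellTiter-Glo luminescence gave cytotoxicity after 18 hours at 37 degrees C. The cells were HepG2 CAGA-GFP in 1% FBS DMEM, stimulated with 500 pg/mL TGF-beta after compound addition. %Activity was normalised to no-cell wells (complete cell-killing) and DMSO (no toxicity), and curves were fitted and classified.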
Hits are given with their value; 0 = inactive; ? = inconclusive; - = not tested or not shown; ! = a repeat was not active; [ ] = remark or other dose. An excerpt weighted towards active compounds, which were near 3.8% of everything screened. Calls follow the shape of the dose curve; as a rule, active = well fitted curve in the direction sought with a large enough effect; inconclusive = small, poorly fitted or top-dose-only effect, or another doubt; inactive = no such curve, though single readings can be large; an effect the other way counts as inactive or inconclusive.

SMILES	TGFb SMAD3 inh	ATXN2 expr inh	Nrf2 block	ATXN viability	A549 tox	HepG2 tox
CCNc1nc(NCC)n2c(SCC(=O)Nc3cccc(Cl)c3)nnc2n1	0	0	?	0	0	0
CO[C@H]1C[C@H](O[C@H]2[C@H](C)O[C@@H](O[C@@H]3/C(C)=C/C[C@@H]4C[C@@H](C[C@]5(C=C[C@H](C)[C@@H](C6CCCCC6)O5)O4)OC(=O)[C@@H]4C=C(C)[C@@H](O)[C@H]5OC/C(=C\C=C\[C@@H]3C)[C@]54O)C[C@@H]2OC)O[C@@H](C)[C@@H]1O	-	-	-	3.16µM	-	-
CCn1cc(S(=O)(=O)c2ccc(OC)cc2)c(=O)c2cc(F)c(N3CCC(C)CC3)cc21	?	-	16µM	-	0	0
CCOCCCNC(=O)c1c(NC(=O)c2cc(=O)c3ccccc3o2)sc2c1CCC2	0	0	0	0	0	0
COCC(C)N1CC(O)=C(c2nc(-c3ccc(Cl)cc3)cs2)C1=N (stereo not given)	0	0	0	0	0	0
Cc1ccc(C(=O)Nc2cccc(C(F)(F)F)c2)cc1-c1ccc2nc(NCCN3CCOCC3)ncc2c1	-	6.11µM	-	-	-	-
CCN(CC)CCn1c(-c2ccccc2)csc1=Nc1ccccc1	12.6µM	?	0	-	0	0
CC(=O)N1CCN(c2ccc(NC(=O)c3ccc(Br)o3)cc2Cl)CC1	0	-	0	0	0	0
COc1cc2c(cc1NC(=O)C(Cl)Cl)-c1ccc(NC(=O)C(Cl)Cl)cc1C2	4.5µM	0	?	-	?	7.9µM
Cc1ccc(C)c(C(=O)N(Cc2nc(-c3ccc(Cl)cc3)no2)C(C)C)c1	10µM	?	?	0	0	0
O=C(N/N=C/c1c(O)n(Cc2ccccc2)c(=O)c2ccccc12)c1cccnc1	0	16.8µM	0	-	0	0
CC1=CC(C)(C)Nc2ccc(OC(=O)C(C)N3C(=O)c4ccccc4C3=O)cc21 (stereo not given)	17.8µM	?	25.9µM	-	0	0
CC1(Cc2cc(Cl)ccc2C(F)(F)F)C(=O)Nc2cc(F)ccc21 (stereo not given)	?	?	-	?	-	0
O=C(Cn1c(=O)n(-c2ccccc2Cl)c(=O)c2sc3ccccc3c21)NC1CCCCC1	0	0	0	?	0	0
CCOc1ccc(NC(=O)c2ccccn2)cc1	?	10µM	?	0	0	0
CCOC(=O)c1ccc(Nc2ncnc3c2cnn3C)cc1	0	0	0	0	0	0
C[C@H](CO)N1C[C@H](C)[C@@H](CN(C)S(=O)(=O)c2ccc(F)cc2)Oc2c(NC(=O)Nc3ccc(C(F)(F)F)cc3)cccc2C1=O	?	?	18.4µM	-	0	0
Cn1ncc2c(O/N=C(\N)c3ccc(C(C)(C)C)cc3)ncnc21	?	?	18µM	-	16µM	0
CC1(C)CC(=O)C2=C(C1)N(CC1CCCO1)C(=O)C2(NC(=O)c1cccnc1)C(F)(F)F (stereo not given)	0	0	0	0	0	0
O=S1(=O)CCOC[C@H](CC2CCCCC2)N1Cc1cccc(C(F)(F)F)c1	?	0	?	0	?	12.6µM!
CCCn1cc(CN2CCCC(C(=O)c3ccc4c(c3)OCO4)C2)c(C)n1 (stereo not given)	0	0	0	0	0	0
CN(c1ccc(C(=O)Nc2ccc(S(=O)(=O)N3CCCC3)cc2)cc1)S(C)(=O)=O	0	0	9.2µM	0	0	0
COc1ccc(-c2nc(NC(=O)Cn3ccc(C(F)(F)F)n3)sc2C)cc1	?	0	21µM	0	?	0
Cc1cccc(N2CCN(C(=O)C3CCC(=O)N(Cc4ccccc4F)C3)CC2)c1C (stereo not given)	?	0	0	0	0	0
COc1ccc(-c2noc(N3CCC(C(=O)N4CCN(c5ccccn5)CC4)CC3)n2)cc1	0	?	18µM	0	0	0
SMILES	TGFb SMAD3 inh	ATXN2 expr inh	Nrf2 block	ATXN viability	A549 tox	HepG2 tox
CCOc1ccc(NC(=O)N(CCN(C)C)C(C)c2ccncc2)cc1 (stereo not given)	0	0	0	0	0	0
O=C(CN1C(=O)c2ccccc2S1(=O)=O)c1ccccc1F	0	7.94µM	?	0	0	0
CCCN(CCC)CCCNC(=O)c1nn(C)c2c1CS(=O)(=O)c1ccccc1-2	0	0	0	0	0	0
CN(/N=C/c1cc(Br)cc(Br)c1O)c1cccc(C(F)(F)F)n1	?	?	?	-	0	3.2µM
O=C(Nc1ccc(S(=O)(=O)N2CCCC2)cc1)C1CCN(S(=O)(=O)c2ccc(F)cc2)CC1	0	0	23µM	0	0	0
OC(CNCCc1ccc(C(F)(F)F)cc1)COC(c1ccccc1)c1ccccc1 (stereo not given)	?	28µM	0	?	0	0
O=[N+]([O-])c1ccc(/C=N/Nc2ccnc3cc(Cl)ccc23)o1	?	0	0	?	0	20µM
Cc1ccc(C)c(S(=O)(=O)NCc2ccncc2)c1	0	0	?	?	0	0
CCCNc1nc2c(c(=O)n(C)c(=O)n2C)n1Cc1ccc(F)cc1	0	0	14.6µM	?	0	0
CC1(C(=O)NS(=O)(=O)c2ccccc2OC(F)(F)F)CCN1C(=O)Cc1ccccc1 (stereo not given)	0	0	-	0	-	0
CCCOc1cccc(C(=O)Nc2ccc(-c3cc4ccccc4oc3=O)c(C)c2)c1	0	0	?	0	0	0
O=S(=O)(N=Cc1c(O)ccc2ccccc12)c1cccs1	-	0	-	-	-	-
Cc1ccc(C#CC[N+]2(CC#Cc3ccc(C)cc3)CCCCC2)cc1	20µM	?	?	?	?	0
Cc1ccccc1NS(=O)(=O)c1cc(C(=O)Nc2cccc(N(C)S(C)(=O)=O)c2)ccc1C	?	0	18.4µM	0	?	0
COc1ccc2[nH]c3c(c2c1)CCN1C(=O)C(CC(=O)NCC24CC5CC(CC(C5)C2)C4)C[C@H](C(=O)N(C(C)C)C(C)C)[C@@]31C (stereo not given in full)	11µM	0	?	0	0	0
CCOC(=O)c1c(C)[nH]c(C(=O)N2CCN(C(=O)OCC)CC2)c1C	0	0	0	0	0	0
COc1ccc(NC(=O)Nc2ccccc2SC)cc1	0	0	?	0	0	0
CSc1ccc(/C=C/C(=O)c2ccc(NC(=O)C(C)C)cc2)cc1	0	0	0	0	0	14µM
COc1ccc(OC)c(-c2nn(-c3ccccc3)cc2C(=O)NC2(C)CCS(=O)(=O)C2)c1 (stereo not given)	0	-	-	0	-	0
N#Cc1ccc(-c2csc(NNC(=O)c3ccccc3)n2)cc1	0	0	23.1µM	0	0	0
COC(=O)C1=CN(Cc2cccs2)C=C(C(=O)OC)C1c1cccc(Cl)c1	?	0	?	?	0	10µM
O=C(NCCn1cc(SCc2cccc(F)c2)c2ccccc21)c1cccc(C(F)(F)F)c1	?	0	?	?	0	0
C(=NN1CCCCCC1)c1ccc2c(c1)OCO2	0	0	?	0	0	0
O=C(NCCCN1CCOCC1)/C(=C/c1ccc(-c2cccc([N+](=O)[O-])c2)o1)NC(=O)c1ccccc1	0	-	-	?	-	0
O=C1CC(/C=C/c2ccncc2)=Nc2ccccc2N1	0	0[11.3 µM]	0	?	0	0
